Key:
[1] = biological target: T1, Inhibitor of nuclear factor kappa-B kinase subunit epsilon (Homo sapiens) (UniProt Q14164); settings: at 1 µM;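 note: reported values are averaged percent inhibition figures against human IKKε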
T1 sequence (whole entry): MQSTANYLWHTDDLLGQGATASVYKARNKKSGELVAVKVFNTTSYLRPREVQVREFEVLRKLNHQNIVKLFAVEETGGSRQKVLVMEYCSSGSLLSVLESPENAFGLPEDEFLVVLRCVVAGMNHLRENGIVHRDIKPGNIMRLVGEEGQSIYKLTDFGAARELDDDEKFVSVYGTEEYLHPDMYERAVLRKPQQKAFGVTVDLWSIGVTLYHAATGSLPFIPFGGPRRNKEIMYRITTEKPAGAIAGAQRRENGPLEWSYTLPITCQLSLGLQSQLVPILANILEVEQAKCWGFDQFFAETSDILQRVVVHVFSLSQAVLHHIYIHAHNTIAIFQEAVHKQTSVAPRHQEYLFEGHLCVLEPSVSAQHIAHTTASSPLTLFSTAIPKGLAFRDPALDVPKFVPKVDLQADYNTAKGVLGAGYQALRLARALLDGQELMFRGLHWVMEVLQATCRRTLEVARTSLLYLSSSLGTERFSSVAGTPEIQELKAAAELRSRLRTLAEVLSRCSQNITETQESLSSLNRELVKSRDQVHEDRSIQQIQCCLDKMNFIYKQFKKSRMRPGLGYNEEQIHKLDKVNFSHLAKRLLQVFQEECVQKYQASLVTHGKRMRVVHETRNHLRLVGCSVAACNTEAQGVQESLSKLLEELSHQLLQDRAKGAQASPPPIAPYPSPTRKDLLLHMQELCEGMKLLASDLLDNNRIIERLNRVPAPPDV

[2] = biological target: T2, Serine/threonine-protein kinase Nek1 (Homo sapiens) (UniProt Q96PY6); settings: at 0.1 µM
T2 sequence (whole entry): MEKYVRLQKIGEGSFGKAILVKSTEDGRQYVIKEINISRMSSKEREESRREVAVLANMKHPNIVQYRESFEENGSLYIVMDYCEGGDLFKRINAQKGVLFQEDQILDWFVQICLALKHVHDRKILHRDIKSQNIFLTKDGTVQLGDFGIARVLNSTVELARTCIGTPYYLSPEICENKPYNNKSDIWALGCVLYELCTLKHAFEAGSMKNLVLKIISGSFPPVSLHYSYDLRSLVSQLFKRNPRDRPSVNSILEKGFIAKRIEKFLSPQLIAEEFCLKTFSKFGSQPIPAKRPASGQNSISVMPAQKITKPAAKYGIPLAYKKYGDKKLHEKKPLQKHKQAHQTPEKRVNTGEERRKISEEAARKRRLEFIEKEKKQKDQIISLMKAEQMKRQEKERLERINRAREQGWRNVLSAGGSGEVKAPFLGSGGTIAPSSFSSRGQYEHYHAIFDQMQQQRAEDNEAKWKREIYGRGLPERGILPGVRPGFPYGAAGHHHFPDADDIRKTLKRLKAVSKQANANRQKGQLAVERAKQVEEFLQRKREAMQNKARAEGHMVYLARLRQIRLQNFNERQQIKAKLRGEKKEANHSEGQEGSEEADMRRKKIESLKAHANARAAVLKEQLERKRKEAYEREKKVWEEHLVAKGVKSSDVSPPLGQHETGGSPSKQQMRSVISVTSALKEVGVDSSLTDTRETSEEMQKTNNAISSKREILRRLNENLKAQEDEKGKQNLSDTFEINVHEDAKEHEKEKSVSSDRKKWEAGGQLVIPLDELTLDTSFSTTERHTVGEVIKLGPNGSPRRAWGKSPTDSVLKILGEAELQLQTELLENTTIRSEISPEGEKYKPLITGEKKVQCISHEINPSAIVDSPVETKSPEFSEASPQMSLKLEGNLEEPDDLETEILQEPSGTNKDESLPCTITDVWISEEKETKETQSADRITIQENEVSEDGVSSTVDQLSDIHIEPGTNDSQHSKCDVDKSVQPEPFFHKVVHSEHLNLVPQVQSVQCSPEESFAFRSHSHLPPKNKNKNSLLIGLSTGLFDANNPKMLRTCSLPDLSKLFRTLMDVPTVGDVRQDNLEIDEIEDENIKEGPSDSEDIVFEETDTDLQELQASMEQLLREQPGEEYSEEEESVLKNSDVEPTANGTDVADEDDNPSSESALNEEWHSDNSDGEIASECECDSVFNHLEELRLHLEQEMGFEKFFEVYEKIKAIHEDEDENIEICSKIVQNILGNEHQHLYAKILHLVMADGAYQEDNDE

[3] = biological target: T2, Serine/threonine-protein kinase Nek1 (Homo sapiens); settings: at 1 µM
[4] = biological target: T3, Serine/threonine-protein kinase Nek2 (Homo sapiens) (UniProt P51955); settings: at 0.1 µM
T3 sequence (whole entry): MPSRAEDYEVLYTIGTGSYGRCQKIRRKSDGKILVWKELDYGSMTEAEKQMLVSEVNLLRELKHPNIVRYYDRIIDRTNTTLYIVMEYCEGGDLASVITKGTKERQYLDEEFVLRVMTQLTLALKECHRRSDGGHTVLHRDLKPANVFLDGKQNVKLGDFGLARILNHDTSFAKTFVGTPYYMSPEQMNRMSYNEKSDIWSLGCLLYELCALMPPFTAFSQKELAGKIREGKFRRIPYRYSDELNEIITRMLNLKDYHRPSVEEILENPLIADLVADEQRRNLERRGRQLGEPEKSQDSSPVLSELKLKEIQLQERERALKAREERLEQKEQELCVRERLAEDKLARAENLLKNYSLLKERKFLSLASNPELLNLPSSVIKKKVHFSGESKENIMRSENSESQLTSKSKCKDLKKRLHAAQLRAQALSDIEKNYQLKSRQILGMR

[5] = biological target: T3, Serine/threonine-protein kinase Nek2 (Homo sapiens); settings: at 1 µM
[6] = biological target: Serine/threonine-protein kinase Nek6 (Homo sapiens) (UniProt Q9HC98); settings: at 0.1 µM
Serine/threonine-protein kinase Nek6 (Homo sapiens), sequence (Q9HC98 whole entry): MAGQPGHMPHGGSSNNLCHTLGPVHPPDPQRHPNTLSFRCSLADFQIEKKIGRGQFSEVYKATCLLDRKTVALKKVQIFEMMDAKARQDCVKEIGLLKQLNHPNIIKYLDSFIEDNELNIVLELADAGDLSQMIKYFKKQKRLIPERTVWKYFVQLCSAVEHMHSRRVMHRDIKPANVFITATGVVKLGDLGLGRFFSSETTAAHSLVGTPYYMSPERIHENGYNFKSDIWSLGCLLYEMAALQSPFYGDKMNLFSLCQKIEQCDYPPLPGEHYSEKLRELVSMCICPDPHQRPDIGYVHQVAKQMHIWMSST

[7] = biological target: Serine/threonine-protein kinase Nek6 (Homo sapiens) (UniProt Q9HC98); settings: at 1 µM
[8] = biological target: Serine/threonine-protein kinase Nek7 (Homo sapiens) (UniProt Q8TDX7); settings: at 0.1 µM
Serine/threonine-protein kinase Nek7 (Homo sapiens), sequence (Q8TDX7 whole entry, looked up): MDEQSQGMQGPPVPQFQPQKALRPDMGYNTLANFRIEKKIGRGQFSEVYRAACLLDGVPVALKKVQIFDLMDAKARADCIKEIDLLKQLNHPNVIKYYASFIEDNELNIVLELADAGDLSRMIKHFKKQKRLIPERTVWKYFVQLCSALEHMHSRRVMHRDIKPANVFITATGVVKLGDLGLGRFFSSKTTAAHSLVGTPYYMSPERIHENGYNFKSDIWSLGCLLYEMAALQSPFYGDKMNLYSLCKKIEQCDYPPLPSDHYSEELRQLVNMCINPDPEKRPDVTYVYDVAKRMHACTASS

[9] = biological target: Serine/threonine-protein kinase Nek7 (Homo sapiens) (UniProt Q8TDX7); settings: at 1 µM
[10] = biological target: T4, Serine/threonine-protein kinase Nek9 (Homo sapiens) (UniProt Q8TD19); settings: at 0.1 µM
T4 sequence (whole entry): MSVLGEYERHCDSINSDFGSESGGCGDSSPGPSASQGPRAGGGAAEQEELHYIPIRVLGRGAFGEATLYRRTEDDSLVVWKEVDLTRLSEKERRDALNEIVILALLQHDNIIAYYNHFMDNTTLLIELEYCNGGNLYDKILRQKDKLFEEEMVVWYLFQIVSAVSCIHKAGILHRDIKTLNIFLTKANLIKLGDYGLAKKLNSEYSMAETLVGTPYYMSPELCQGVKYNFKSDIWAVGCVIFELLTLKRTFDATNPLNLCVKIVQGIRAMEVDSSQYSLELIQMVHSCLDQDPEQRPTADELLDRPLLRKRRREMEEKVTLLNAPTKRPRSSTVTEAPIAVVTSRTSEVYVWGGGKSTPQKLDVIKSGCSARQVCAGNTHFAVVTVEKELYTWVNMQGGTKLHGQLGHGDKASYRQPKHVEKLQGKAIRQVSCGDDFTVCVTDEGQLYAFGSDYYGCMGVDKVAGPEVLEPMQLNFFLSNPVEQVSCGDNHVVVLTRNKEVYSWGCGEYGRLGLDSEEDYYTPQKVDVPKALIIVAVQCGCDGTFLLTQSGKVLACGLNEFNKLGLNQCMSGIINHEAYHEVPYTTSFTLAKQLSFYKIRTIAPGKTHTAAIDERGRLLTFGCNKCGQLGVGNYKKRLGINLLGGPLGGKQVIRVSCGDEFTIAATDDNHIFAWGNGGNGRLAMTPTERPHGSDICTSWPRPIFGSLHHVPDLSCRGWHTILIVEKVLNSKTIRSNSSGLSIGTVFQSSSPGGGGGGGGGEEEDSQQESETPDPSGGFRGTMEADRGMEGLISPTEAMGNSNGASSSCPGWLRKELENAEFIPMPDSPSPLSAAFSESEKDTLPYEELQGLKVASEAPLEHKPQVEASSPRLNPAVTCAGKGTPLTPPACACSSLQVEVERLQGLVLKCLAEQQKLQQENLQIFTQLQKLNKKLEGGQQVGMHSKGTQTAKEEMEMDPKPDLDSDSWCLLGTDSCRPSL

[11] = biological target: T4, Serine/threonine-protein kinase Nek9 (Homo sapiens); settings: at 1 µM
[12] = biological target: Serine/threonine-protein kinase PLK1 (Homo sapiens) (UniProt P53350); settings: at 0.1 µM
Serine/threonine-protein kinase PLK1 (Homo sapiens), sequence (P53350 whole entry): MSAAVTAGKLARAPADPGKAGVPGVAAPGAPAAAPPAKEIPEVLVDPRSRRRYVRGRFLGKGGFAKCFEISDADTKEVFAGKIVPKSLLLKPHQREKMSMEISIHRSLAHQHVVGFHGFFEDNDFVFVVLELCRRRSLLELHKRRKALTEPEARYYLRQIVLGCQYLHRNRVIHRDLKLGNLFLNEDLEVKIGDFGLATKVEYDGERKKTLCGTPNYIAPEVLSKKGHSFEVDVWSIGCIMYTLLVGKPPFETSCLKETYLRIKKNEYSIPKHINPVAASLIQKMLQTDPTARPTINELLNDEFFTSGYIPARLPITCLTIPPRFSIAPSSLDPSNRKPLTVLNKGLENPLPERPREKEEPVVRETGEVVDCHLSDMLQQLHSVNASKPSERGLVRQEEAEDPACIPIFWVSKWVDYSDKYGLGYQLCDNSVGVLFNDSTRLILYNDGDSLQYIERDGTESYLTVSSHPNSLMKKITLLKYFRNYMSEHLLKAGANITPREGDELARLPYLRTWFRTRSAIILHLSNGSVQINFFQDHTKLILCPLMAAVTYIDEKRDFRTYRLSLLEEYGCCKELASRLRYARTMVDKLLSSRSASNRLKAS

[13] = biological target: T5, Dual specificity protein kinase TTK (Homo sapiens) (UniProt P33981); settings: at 0.1 µM
T5 sequence (whole entry): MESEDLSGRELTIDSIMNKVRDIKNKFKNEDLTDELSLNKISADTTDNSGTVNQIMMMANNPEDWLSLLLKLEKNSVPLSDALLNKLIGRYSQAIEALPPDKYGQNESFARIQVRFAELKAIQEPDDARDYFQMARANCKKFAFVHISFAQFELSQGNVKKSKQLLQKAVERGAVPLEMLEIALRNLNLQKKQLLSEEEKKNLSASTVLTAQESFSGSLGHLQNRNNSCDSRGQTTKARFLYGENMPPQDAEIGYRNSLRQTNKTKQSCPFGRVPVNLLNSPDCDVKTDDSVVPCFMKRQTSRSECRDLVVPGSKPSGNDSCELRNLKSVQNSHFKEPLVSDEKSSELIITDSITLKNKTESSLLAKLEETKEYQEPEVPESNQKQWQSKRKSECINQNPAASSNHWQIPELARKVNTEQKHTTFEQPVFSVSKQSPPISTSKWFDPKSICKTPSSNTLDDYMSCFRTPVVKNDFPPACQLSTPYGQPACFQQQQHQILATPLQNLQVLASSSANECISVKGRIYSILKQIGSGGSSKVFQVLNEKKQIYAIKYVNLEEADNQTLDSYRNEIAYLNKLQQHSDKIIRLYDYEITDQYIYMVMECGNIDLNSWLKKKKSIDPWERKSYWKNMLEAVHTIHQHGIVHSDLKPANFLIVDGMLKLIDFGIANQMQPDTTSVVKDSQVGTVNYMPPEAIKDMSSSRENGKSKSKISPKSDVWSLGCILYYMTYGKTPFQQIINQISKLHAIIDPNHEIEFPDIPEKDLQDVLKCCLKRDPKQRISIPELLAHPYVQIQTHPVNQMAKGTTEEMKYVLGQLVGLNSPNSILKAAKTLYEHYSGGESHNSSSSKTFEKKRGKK

[14] = test system: T6, Receptor-type tyrosine-protein kinase FLT3 (Homo sapiens), P36888 [D835Y]; settings: at 1 µM
T6 sequence (whole entry): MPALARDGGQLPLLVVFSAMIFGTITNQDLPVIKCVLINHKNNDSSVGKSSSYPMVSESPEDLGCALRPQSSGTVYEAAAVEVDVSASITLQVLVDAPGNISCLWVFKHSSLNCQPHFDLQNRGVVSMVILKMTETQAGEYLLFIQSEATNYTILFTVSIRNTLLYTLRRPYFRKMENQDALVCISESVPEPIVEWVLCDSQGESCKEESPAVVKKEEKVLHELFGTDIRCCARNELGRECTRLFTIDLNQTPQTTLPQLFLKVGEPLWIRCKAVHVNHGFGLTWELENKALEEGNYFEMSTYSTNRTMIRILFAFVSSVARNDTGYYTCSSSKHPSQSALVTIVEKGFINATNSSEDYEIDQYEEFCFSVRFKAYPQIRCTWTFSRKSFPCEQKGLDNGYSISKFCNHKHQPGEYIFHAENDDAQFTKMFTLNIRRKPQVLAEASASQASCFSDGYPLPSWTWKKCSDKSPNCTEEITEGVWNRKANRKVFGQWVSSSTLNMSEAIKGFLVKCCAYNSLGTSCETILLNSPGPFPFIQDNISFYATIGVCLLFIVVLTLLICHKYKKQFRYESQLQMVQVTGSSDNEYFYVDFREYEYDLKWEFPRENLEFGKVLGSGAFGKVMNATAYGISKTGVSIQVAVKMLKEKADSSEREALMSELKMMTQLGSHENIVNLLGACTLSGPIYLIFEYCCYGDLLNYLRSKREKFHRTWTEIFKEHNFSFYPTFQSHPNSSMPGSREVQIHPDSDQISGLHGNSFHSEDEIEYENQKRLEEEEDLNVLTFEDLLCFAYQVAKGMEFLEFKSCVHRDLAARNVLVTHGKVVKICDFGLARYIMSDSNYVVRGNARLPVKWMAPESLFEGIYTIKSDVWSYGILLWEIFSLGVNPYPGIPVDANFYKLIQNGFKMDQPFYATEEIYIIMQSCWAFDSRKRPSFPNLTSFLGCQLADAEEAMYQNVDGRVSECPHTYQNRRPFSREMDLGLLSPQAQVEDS

[15] = biological target: Vascular endothelial growth factor receptor 3 (Homo sapiens) (UniProt P35916); settings: at 0.1 µM
Vascular endothelial growth factor receptor 3 (Homo sapiens), sequence (P35916 whole entry): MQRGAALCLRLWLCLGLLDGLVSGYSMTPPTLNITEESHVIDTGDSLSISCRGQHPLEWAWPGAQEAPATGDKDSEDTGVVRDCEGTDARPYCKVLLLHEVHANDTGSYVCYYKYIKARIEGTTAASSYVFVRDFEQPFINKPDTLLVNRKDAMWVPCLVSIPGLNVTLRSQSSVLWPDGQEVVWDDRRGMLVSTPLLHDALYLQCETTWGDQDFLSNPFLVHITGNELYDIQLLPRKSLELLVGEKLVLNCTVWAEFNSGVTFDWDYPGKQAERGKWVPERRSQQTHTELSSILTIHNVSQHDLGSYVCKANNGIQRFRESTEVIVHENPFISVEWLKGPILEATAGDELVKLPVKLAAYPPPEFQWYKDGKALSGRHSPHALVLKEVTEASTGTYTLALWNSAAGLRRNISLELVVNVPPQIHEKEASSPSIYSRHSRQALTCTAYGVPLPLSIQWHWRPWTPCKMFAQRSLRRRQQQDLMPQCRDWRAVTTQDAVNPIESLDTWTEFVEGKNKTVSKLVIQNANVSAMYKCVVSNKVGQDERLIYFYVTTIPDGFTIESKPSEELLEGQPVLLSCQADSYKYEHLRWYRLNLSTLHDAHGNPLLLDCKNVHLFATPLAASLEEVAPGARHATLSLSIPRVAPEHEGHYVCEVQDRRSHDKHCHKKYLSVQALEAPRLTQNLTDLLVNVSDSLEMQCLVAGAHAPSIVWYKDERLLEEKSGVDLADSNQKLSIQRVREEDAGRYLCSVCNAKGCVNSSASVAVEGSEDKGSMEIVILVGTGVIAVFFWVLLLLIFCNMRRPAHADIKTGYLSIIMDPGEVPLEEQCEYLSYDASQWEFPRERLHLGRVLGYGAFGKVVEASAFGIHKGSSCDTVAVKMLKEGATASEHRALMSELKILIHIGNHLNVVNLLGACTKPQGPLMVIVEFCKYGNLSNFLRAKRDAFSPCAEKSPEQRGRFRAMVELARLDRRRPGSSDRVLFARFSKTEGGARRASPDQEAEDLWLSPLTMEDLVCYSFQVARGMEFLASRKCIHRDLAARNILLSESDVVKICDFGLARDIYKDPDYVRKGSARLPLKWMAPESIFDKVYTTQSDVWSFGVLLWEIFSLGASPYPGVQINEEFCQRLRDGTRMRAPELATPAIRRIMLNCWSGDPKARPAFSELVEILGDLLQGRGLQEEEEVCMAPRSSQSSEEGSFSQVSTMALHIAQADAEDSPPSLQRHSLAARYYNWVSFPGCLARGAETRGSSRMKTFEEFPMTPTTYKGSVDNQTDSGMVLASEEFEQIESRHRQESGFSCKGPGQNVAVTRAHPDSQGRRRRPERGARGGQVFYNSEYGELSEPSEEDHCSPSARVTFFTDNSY

[16] = biological target: Vascular endothelial growth factor receptor 3 (Homo sapiens) (UniProt P35916); settings: at 1 µM
[17] = biological target: Macrophage colony-stimulating factor 1 receptor (Homo sapiens) (UniProt P07333); settings: at 0.1 µM
Macrophage colony-stimulating factor 1 receptor (Homo sapiens), sequence (P07333 whole entry): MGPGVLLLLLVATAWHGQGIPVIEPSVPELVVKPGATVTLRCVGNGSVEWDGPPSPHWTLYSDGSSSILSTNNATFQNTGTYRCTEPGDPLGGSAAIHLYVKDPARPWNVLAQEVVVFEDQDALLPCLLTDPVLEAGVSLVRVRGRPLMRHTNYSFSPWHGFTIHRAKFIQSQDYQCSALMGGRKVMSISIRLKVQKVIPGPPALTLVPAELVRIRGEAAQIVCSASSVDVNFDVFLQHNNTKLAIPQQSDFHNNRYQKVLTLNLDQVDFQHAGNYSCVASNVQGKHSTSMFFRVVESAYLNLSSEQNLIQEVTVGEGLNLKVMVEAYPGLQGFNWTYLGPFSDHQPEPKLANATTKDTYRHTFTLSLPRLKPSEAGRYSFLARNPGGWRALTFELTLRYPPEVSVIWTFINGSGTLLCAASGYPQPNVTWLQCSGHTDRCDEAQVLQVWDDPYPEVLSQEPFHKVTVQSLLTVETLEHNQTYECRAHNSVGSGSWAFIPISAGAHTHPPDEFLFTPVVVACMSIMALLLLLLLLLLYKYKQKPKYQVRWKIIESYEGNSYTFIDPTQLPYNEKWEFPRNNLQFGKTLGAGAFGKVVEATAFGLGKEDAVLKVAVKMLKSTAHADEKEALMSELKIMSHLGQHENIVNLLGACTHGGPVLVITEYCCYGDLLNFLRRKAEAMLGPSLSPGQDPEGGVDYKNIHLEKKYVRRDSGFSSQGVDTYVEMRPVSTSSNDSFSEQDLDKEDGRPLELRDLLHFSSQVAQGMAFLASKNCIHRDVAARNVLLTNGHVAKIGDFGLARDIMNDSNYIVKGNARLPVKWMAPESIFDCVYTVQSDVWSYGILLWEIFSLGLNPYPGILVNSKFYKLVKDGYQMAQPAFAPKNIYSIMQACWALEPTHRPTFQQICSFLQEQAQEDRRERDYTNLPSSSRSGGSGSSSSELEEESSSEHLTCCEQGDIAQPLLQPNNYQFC

[18] = biological target: Macrophage colony-stimulating factor 1 receptor (Homo sapiens) (UniProt P07333); settings: at 1 µM
[19] = biological target: Tyrosine-protein kinase Fyn (Homo sapiens) (UniProt P06241); settings: at 0.1 µM
Tyrosine-protein kinase Fyn (Homo sapiens), sequence (P06241 2-537 limits assumed): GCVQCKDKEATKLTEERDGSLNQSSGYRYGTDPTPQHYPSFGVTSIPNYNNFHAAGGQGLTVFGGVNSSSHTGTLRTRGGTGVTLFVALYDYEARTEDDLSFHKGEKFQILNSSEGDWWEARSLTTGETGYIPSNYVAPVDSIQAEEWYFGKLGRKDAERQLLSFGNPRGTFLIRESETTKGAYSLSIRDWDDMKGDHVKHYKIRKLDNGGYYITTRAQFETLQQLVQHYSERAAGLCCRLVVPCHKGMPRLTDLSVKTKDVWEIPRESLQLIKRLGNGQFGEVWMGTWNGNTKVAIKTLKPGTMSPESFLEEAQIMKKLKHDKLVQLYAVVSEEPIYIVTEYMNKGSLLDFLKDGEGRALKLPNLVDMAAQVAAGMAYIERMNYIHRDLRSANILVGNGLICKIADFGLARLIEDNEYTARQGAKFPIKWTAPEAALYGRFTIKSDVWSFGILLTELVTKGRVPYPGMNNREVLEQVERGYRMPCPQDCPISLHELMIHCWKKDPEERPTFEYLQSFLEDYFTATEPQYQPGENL

[20] = biological target: Serine/threonine-protein kinase PLK1 (Homo sapiens) (UniProt P53350); settings: at 1 µM

Compound | inhibition [1] | inhibition [2] | inhibition [3] | inhibition [4] | inhibition [5] | inhibition [6] | inhibition [7] | inhibition [8] | inhibition [9] | inhibition [10] | inhibition [11] | inhibition [12] | inhibition [13] | inhibition [14] | inhibition [15] | inhibition [16] | inhibition [17] | inhibition [18] | inhibition [19] | inhibition [20]
CCS(=O)(=O)c1ccc(OC)c(Nc2ncc(-c3cccc(-c4ccccc4F)c3)o2)c1 | 0.08% | 1.03% | 1.67% | 0.99% | -0.68% | 1.36% | -2.09% | 1.63% | -0.61% | -0.87% | -0.99% | 20.4% | 0.9% | 45% | 41% | 82.8% | 4.55% | 27.2% | 47.1% | 
Fc1ccc(-c2c(-c3ccncc3)nc3n2CCS3)cc1 | 5.11% | 2.32% | 3.2% | 2.33% | 2.6% | -0.57% | 0.48% | 3.63% | 2.47% | 5.56% | 4.81% | 2.99% | 5.74% | -4.22% | -5.59% |  | 1.54% | 1.37% | -3.03% | 2.94%
CN(C)c1ccc2c(c1)/C(=C/Nc1ccc(S(N)(=O)=O)cc1)C(=O)N2 | 23.1% | 1.42% | 2.38% | 2.78% | 3.05% | 0.8% | 2.13% | 5.09% | 3.01% | -1.19% | 4.93% | 2.05% | 5.45% | 33.6% |  | 55% | 4.82% | 18.8% | 2.68% | 2.41%

— ChEMBL document CHEMBL1961873, “Compounds: GSK PKIS; Assays: Nanosyn kinase panel” (2012)
